The nature of assay [1]: A CellTox Green Cytotoxicity Assay to monitor cytotoxicity in HEK293 cells - 32 hour (AID 1224881). Also: nearly all actives have a fitted effect of over 40% in size. The procedure, abridged: (§1)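 HEK293 cells premixed with CellTox Green dye were seeded at 600 cells/well and left 5 h at 37 C/5% CO2 before pin transfer of 23 nL compound in DMSO. Fluorescence from dye bound to dead-cell DNA was read during 40 h treatment.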
A short description of assay [2]: A CellTox Green Cytotoxicity Assay to monitor cytotoxicity in HepG2 cells - 0 hour (AID 1224882). Also: nearly all actives have a fitted effect of over 35% in size. The procedure, abridged:
(§2)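 HepG2 cells were seeded together with the CellTox Green dye at 600 cells/well, left 5 h at 37 C/5% CO2, then given compounds in DMSO. Fluorescence from dye bound to dead-cell DNA was read repeatedly over 40 h of treatment at 37 C.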

Assay [3] can be described thus: A CellTox Green Cytotoxicity Assay to monitor cytotoxicity in HepG2 cells - 32 hour (AID 1224883). Also: nearly all actives have a fitted effect of over 50% in size. The procedure, abridged: as §2
A short description of assay [4]: A CellTox Green Cytotoxicity Assay to monitor cytotoxicity in HEK293 cells - 8 hour (AID 1224884). Also: nearly all actives have a fitted effect of over 35% in size. Put shortly:
as §1

Assay [5] can be described thus: qHTS RealTime-Glo MT Cell Viability Assay in HEK293 cells - 24 hour (AID 1224886). Also: top concentration of the series differs between compounds; nearly all actives have a fitted effect of over 50% in size. Put shortly:
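HEK293 cells seeded with NanoLuc/prosubstrate reagent, rested 5 h at 37 C, then dosed and kept at 37 C up to 40 h. Nonlytic real-time luminescence from viable cells read at 0, 8, 16, 24, 32 and 40 h.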

Assay [6] in a line: qHTS RealTime-Glo MT Cell Viability Assay in HEK293 cells - 8 hour (AID 1224887). Also: top concentration of the series differs between compounds; nearly all actives have a fitted effect of over 50% in size. Put shortly: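 HEK293 cells mixed with RealTime-Glo reagents (NanoLuc plus cell-permeant prosubstrate) at 600 cells/well, preincubated 5 h at 37 C/5% CO2, then given 23 nL compound in DMSO. Nonlytic luminescence from viable cells was read at 0, 8, 16, 24, 32 and 40 h.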
Assay [7] can be described thus: A CellTox Green Cytotoxicity Assay to monitor cytotoxicity in HEK293 cells - 16 hour (AID 1224888). Also: nearly all actives have a fitted effect of over 35% in size. The procedure, abridged:
as §1

Assay [8] is described as follows: qHTS RealTime-Glo MT Cell Viability Assay in HepG2 cells - 0 hour (AID 1224889). Also: nearly all actives have a fitted effect of over 50% in size. The procedure, abridged: (§3)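 HepG2 cells (600/well) were dispensed with RealTime-Glo reagents, incubated 5 h at 37 °C, then treated with compounds in DMSO for up to 40 h. Nonlytic NanoLuc luminescence reflecting viable cells was read at each stated time point.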
Assay [9] is described as follows: A CellTox Green Cytotoxicity Assay to monitor cytotoxicity in HepG2 cells - 8 hour (AID 1224890). Also: nearly all actives have a fitted effect of over 45% in size. The procedure, abridged: as §2
Assay [10] in a line: qHTS assay to identify small molecule antagonists of the estrogen receptor alpha (ER-alpha) signaling pathway using the BG1 cell line in the presence of 0.1 nM 17-beta-estradiol - cell viability counter screen (AID 1259241). Also: nearly all actives have a fitted effect of over 40% in size. Put shortly:
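Viability in VM7Luc4E2 cells after 22 hr compound exposure under 0.1 nM 17beta-estradiol stimulation, by CellTiter-Fluor.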

Assay [11] in a line: qHTS assay to identify small molecule antagonists of the androgen receptor (AR) signaling pathway using the MDA cell line in the presence of 0.5 nM R1881 - cell viability counter screen (AID 1259242). Also: nearly all actives have a fitted effect of over 45% in size. The procedure, abridged:
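MDA-kb2 cells (human breast carcinoma, stably carrying MMTV-luciferase reporter) were exposed to compounds with 0.5 nM R1881 (final) for 16 hr at 37C, 0% CO2; viability then read as live-cell protease fluorescence (CellTiter-Fluor, 30 min) in the same wells.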

A short description of assay [12]: qHTS assay to identify small molecule phospholipidosis (PLD) inducers (AID 1259344; active = well fitted curve in the direction sought with a large enough effect; an effect the other way counts as inactive or inconclusive). The procedure, abridged: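 HepG2 cells, 900/well, treated with compound plus LipidTOX Red for 24 h at 37 C; amiodarone positive and DMSO negative controls. Fixed with paraformaldehyde/Hoechst, then high-content imaging scored LipidTOX pit count and integrated intensity per well and per cell.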

The nature of assay [13]: qHTS assay to identify small molecule HDAC inhibitors (AID 1259364). Also: nearly all actives have a fitted effect of over 45% in size. Also: potency is read from the fitted curve at half-maximal effect. Put shortly: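 Wild-type HCT-116 cells were plated overnight, exposed to compounds for 2 h at 37 °C, then given HDAC-Glo class I/II luminogenic reagent for 30 min at room temperature before luminescence was read.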
Assay [14] in a line: qHTS assay to identify small molecule HDAC inhibitors - cell viability counter screen (AID 1259365). The procedure, abridged: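 Cytotoxicity was gauged in wild-type HCT-116 cells after a brief 2hr treatment with DMSO-dissolved compounds at 37C and 5% CO2, using CellTiter-Glo luminescence developed for 30min at room temperature.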
The nature of assay [15]: qHTS assay to identify small molecule agonists of the sonic hedgehog signaling (Shh) pathway - cell viability counter screen (AID 1259366). Also: nearly all actives have a fitted effect of over 50% in size. Also: potency is read from the fitted curve at half-maximal effect. The procedure, abridged:
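Stable Gli1-Luc NIH/3T3 clone, 2,000 cells/well. Compound exposure 24hr at 37C. Read-out: CellTiter-Fluor fluorescence.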

Assay [16] can be described thus: qHTS assay to identify small molecule antagonists of the sonic hedgehog signaling (Shh) pathway - cell viability counter screen (AID 1259367). Also: nearly all actives have a fitted effect of over 55% in size. Also: potency is read from the fitted curve at half-maximal effect. The procedure, abridged: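 NIH/3T3-derived Gli1-Luc reporter cells, 2,000/well, plated 4 hr before compound addition, then stimulated with conditioned medium for 24 hr at 37C. Viability measured in the same wells by CellTiter-Fluor fluorescence, reagent added at 23 hr for 1 hr.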

The nature of assay [17]: qHTS assay to identify small molecule agonists of the sonic hedgehog signaling (Shh) pathway (AID 1259368; calls by dose curve; also: series mostly up to about 92 µM; nearly all actives have a fitted effect of over 15% in size). Put shortly: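 NIH/3T3-derived 3T3Gli1-Luc cells carrying a stably integrated Gli1 response element–firefly luciferase reporter were plated, left 4 hr at 37 C, then given compounds in DMSO for 24 hr. Luminescence was read 30 min after adding luciferase reagent.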

The nature of assay [18]: qHTS RealTime-Glo MT Cell Viability Assay in HepG2 cells - 16 hour (AID 1224885). Also: nearly all actives have a fitted effect of over 50% in size. The procedure, abridged:
as §3

Assay [19] has as its target Androgen receptor (Homo sapiens) (UniProt P10275). In words: qHTS assay to identify small molecule antagonists of the androgen receptor (AR) signaling pathway using the MDA cell line in the presence of 0.5 nM R1881 (AID 1259243). Also: nearly all actives have a fitted effect of over 50% in size. Put shortly: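 MDA-kb2 human breast carcinoma cells carrying an MMTV-luciferase reporter (AR- and GR-responsive) were plated, rested 5 hr at 37C, dosed with compounds, then stimulated with 0.5 nM R1881 (final) for 16 hr; luminescence was read after ONE-Glo.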

For assay [20], the target named is Estrogen receptor (Homo sapiens) (UniProt P03372). Briefly: qHTS assay to identify small molecule antagonists of the estrogen receptor alpha (ER-alpha) signaling pathway using the BG1 cell line in the presence of 0.1 nM 17-beta-estradiol (AID 1259244). Also: nearly all actives have a fitted effect of over 50% in size. Put shortly: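 VM7Luc4E2 cells (endogenous full-length ER-alpha, stable 4xERE-luciferase) were grown 5 days in phenol red-free medium with charcoal-stripped FBS, then exposed 22 h at 37C to compounds plus 0.1 nM (final) 17beta-estradiol; ONE-Glo luminescence read-out.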
Sequence of Estrogen receptor (Homo sapiens) (P03372 whole entry, looked up): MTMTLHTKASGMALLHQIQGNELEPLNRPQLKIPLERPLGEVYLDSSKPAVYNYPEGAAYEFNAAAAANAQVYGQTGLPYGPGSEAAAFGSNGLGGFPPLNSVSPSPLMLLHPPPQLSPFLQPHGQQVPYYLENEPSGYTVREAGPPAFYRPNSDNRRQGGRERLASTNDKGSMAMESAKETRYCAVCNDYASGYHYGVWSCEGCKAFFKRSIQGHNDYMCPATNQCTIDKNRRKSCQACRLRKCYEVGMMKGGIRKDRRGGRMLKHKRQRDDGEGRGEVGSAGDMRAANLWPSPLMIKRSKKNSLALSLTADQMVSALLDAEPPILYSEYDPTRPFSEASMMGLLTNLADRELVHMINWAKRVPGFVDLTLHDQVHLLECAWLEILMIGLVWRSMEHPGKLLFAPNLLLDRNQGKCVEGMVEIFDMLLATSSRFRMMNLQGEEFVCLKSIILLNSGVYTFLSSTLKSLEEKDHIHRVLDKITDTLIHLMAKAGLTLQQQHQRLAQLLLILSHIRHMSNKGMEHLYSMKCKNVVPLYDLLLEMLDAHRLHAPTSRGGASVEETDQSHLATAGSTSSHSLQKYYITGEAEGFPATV

Several values for one entry are separate records, joined by “and”; a condition that tells them apart may be missing. Identical values can stand only once. Records with an inconclusive call do not appear. Activity calls are given as the source filed them. Unless noted, calls follow the shape of the dose curve; as a rule, active = well fitted curve in the direction sought with a large enough effect in the repeat runs; inconclusive = weak or mixed curves; inactive = no such curve, though single readings can be large; an effect the other way counts as inactive or inconclusive.

Sequence of Androgen receptor (Homo sapiens) (P10275 whole entry, looked up): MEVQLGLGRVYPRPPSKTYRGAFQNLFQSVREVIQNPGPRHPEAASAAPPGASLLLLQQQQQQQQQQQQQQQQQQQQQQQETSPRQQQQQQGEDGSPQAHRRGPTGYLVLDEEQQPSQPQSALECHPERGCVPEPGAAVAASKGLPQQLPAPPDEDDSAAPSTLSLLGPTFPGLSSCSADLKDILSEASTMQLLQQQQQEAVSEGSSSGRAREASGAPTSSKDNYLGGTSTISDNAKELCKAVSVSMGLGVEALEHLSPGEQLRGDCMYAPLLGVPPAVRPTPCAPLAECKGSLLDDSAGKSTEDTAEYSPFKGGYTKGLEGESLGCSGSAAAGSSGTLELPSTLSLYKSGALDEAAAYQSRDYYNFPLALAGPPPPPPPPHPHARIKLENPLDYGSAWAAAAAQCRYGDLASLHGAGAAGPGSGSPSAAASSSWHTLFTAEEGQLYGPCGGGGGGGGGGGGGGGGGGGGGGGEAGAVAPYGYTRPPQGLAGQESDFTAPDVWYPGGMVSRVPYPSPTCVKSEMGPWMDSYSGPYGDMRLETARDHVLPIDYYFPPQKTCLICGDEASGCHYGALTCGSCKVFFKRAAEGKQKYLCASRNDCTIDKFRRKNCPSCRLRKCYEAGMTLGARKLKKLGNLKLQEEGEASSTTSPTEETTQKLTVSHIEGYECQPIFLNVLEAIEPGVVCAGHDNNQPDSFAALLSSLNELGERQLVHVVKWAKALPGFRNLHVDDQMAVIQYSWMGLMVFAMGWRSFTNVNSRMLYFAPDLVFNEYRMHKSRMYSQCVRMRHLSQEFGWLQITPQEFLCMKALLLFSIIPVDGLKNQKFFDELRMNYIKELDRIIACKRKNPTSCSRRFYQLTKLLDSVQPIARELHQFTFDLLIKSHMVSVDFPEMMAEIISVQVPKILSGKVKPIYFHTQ

With `CCC1(c2ccccc2)C(=O)NCNC1=O`, the Potency entry in assay [1], in assay [2], in assay [3], in assay [4], in assay [5] and in [6] was “inactive” in each case. The Potency result in assay [7], in [8], in [9], in assay [10], in assay [11] and in assay [13] was “inactive” each time. Further, the Potency result in [15] and in assay [16] was “inactive” throughout. In addition, the compound was classed as inactive in assay [12], in assay [14] and in assay [17].

As to `O=C1NC(=O)c2ccccc21`, the Potency entry in assay [1], in assay [2], in assay [3], in assay [4], in [5] and in assay [6] was “inactive” each time. Besides, the Potency entry in assay [7], in [9], in [10], in assay [11], in assay [13] and in assay [15] was “inactive” throughout. Moreover, the Potency result in [16] was “inactive”. Also, the result in assay [14] and in assay [17] was inactive.

For the compound `CNC[C@H](O)c1cccc(O)c1`, the Potency entry in assay [1], in [2], in [3], in [4], in assay [5] and in assay [6] was “inactive” each time. Moreover, the Potency result in assay [7], in [9], in assay [10], in [13], in [15] and in assay [16] was “inactive” throughout. The result in [12], in [14] and in assay [17] was inactive.

As for `Oc1ccc(/C=C/c2cc(O)cc(O)c2)cc1`, the Potency entry in assay [1], in [2], in assay [4], in assay [18], in [6] and in assay [7] was “inactive” each time. Further, the Potency result in [9], in [10], in [19] and in [20] was “inactive” in each case. Besides, the call in assay [12], in assay [14] and in [17] was inactive. For the same compound, the Potency in assay [13] was 1.95 µM (active) and 1.22 µM (active) and 2.98 µM (active); in [15], 21.9 µM (active) and 24.3 µM (active); in assay [16], 30.9 µM (active) and 27.3 µM (active).

For the compound `O=C(O)/C=C\C(=O)O`, the Potency entry in assay [1], in assay [2], in [3], in assay [4], in assay [5] and in assay [6] was “inactive” in each case. The Potency entry in [7], in assay [9], in [13], in assay [15] and in [16] was “inactive” each time. Moreover, the compound was called inactive in assay [14] and in [17].

With `NC(=O)NC1NC(=O)NC1=O` (configuration not stated), the Potency entry in assay [1], in assay [2], in assay [3], in assay [4], in assay [5] and in assay [6] was “inactive” each time. The Potency entry in assay [7], in assay [8], in assay [9], in [10], in [11] and in [13] was “inactive” throughout. Besides, the Potency result in assay [15] and in assay [16] was “inactive” each time. Besides, the call in assay [12], in assay [14] and in [17] was inactive.

Regarding `O=C(O)CCC(=O)O`, the Potency entry in assay [1], in assay [2], in assay [3], in assay [4], in [5] and in assay [6] was “inactive” each time. The Potency entry in assay [7], in [8], in assay [9], in [10], in [20] and in assay [13] was “inactive” each time. Besides, the Potency entry in [15] and in [16] was “inactive” each time. For the same compound, the call in assay [12], in assay [14] and in [17] was inactive.

Take `Cc1cc(=O)[nH]c(=S)[nH]1`: the Potency result in assay [1], in [2], in [3], in assay [4], in assay [5] and in assay [6] was “inactive” in each case. The Potency result in [7], in assay [8], in assay [9], in [10], in assay [20] and in assay [13] was “inactive” throughout. In addition, the Potency result in assay [15] and in assay [16] was “inactive” each time. The compound was called inactive in assay [12], in [14] and in assay [17].

For the origin of these results see PubChem BioAssay (Tox21).
